# The list is not random: actives were taken first. Their share in the collection is about 1.3%.
# AmpC inh detg = qHTS Inhibitors of AmpC Beta-Lactamase (assay with detergent); P00811; AmpC hydrolysis of nitrocefin, absorbance 480 nm, 0.01% Triton; Potency, µM (titrated, usually from 114 µM), for inactives: at the highest dose activity change, negative = inhibition, hits mostly inhibitors; actives 0.041% (n = 370,000); AID 485294, 2010;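 also: 0% = no-compound wells and -100% = no-enzyme wells; nearly all actives have a fitted effect of over 25% in size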
# Target sequence (P00811 whole entry, looked up): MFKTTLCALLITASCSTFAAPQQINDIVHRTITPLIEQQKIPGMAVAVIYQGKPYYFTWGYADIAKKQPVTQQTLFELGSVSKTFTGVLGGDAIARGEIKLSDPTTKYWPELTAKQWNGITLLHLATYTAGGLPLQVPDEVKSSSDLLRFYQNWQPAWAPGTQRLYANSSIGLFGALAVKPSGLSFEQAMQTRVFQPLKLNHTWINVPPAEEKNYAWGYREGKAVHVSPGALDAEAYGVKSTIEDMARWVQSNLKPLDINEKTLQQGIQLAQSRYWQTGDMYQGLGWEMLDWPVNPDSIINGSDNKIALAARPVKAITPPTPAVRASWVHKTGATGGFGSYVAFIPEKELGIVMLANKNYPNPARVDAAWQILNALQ
#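 AmpC (5.3 nM in the dispensed reagent) in 20 mM phosphate pH 7.0 with 0.01% (detergent screen) or 0.0001% Triton X-100 was preincubated with compounds for 15 min at room temperature. Nitrocefin was then added from an 800 uM solution, and hydrolysis was followed at 480 nm.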
# Vaccinia Venus = qHTS for Stage-Specific Inhibitors of Vaccinia Orthopoxvirus: Venus Reporter Primary qHTS; actives 0.46% (n = 330,000); Potency, µM (titrated, usually from 36.5 µM), for inactives: at the top dose activity change, negative = inhibition, hits mostly inhibitors; Vaccinia virus Venus reporter expression, fluorescence; calls by dose curve; tested in A549 cells; also: % is scaled to controls: 0 for no effect and ±100 for the full control effect; nearly all actives have a fitted effect of over 30% in size
# SARS PLpro yeast = qHTS of Yeast-based Assay for SARS-CoV PLP; S. cerevisiae expressing SARS-CoV PLpro, growth rescue; Potency, µM (titrated, usually from 32.9 µM), without a hit: at the top dose activity, positive = growth rescue, most hits filed as activators; actives 0.19% (n = 330,000); calls by dose curve; also: 0% is about no effect; nearly all actives have a fitted effect of over 55% in size
# AmpC inh no detg = qHTS Inhibitors of AmpC Beta-Lactamase (assay without detergent). actives 0.52% (n = 330,000). Potency, µM (top dose mostly 57.1 µM), without a hit: at the top dose activity change, negative = inhibition, usual class: inhibitors. AmpC nitrocefin hydrolysis, absorbance 480 nm, 0.0001% Triton. AID 485341, 2010;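 also: plate controls were no compound for no effect and no enzyme for full effect; nearly all actives have a fitted effect of over 20% in size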
#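 AmpC (5.3 nM in the dispensed reagent) in 20 mM phosphate pH 7.0 with 0.01% (detergent screen) or 0.0001% Triton X-100 was preincubated with compounds for 15 min at room temperature. Nitrocefin was then added from an 800 uM solution, and hydrolysis was followed at 480 nm.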
# VACV mCherry inh = qHTS for Stage-Specific Inhibitors of Vaccinia Orthopoxvirus: mCherry Reporter Primary qHTS | Potency, µM (doses to about 36.5 µM), for inactives: at the highest dose activity change, negative = inhibition, usual class: inhibitors | Vaccinia virus mCherry reporter infection, fluorescence | actives 0.63% (n = 310,000) | AID 720579, 2013; calls by dose curve; tested in A549 cells; also: % is scaled to controls: 0 for no effect and ±100 for the full control effect; nearly all actives have a fitted effect of over 35% in size
# AMA1 RON2 block = qHTS for Inhibitors of AMA1-RON; Towards Development of Antimalarial Drug Lead: Primary Screen; Plasmodium falciparum AMA1 (3D7) - RON2 peptide interaction; AlphaScreen AMA1-biotinylated RON2 peptide binding; Potency, µM (top dose mostly 58.2 µM), for the others: at the top dose activity change, negative = inhibition, most hits filed as inhibitors; actives 0.2% (n = 360,000); AID 720542, 2013;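 also: 0% = vehicle wells and -100% = peptide control; nearly all actives have a fitted effect of over 45% in size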
#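 AMA1 (3D7) with his tag at 25 nM final met compounds first, then biotinylated RON2 peptide at 25 nM; detection used donor plus acceptor beads, 10 µg/mL apiece, read by AlphaScreen after 30 min at room temperature.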
# Starred values were filed as active, the others as inactive; i = inactive; ? = inconclusive; / = not tested or not shown. Unless noted, calls follow the shape of the dose curve; as a rule, active = well fitted curve in the direction sought with a large enough effect; inconclusive = small, poorly fitted or top-dose-only effect, or another doubt; inactive = no such curve, though single readings can be large; an effect the other way counts as inactive or inconclusive. Potency is read from the fitted curve at half-maximal effect.
SMILES,AmpC inh detg,Vaccinia Venus,SARS PLpro yeast,AmpC inh no detg,VACV mCherry inh,AMA1 RON2 block
COc1ccc2oc(C(=O)OCC(=O)NC(=O)c3ccccc3)c(C)c2c1,-7%,-8%,-5%,-34%,-2%,-4%
O=S(=O)(c1cccc(Br)c1)N1CCN(c2nc(-c3cccs3)nc3ccccc23)CC1,/,-18%,/,/,-9%,/
CC1CCC2(CC1)NC(=O)N(NC(=O)CCl)C2=O (stereo not given),5%,?,-1%,-7%,16µM*,-6%
Cc1ccc(Nc2cc(C)nc(N3CCOCC3)n2)cc1,4%,-26%,12%,0%,i,-12%
O=S(=O)(c1ccccc1)N(CC(O)Cn1c2ccccc2c2ccccc21)c1ccccc1 (stereo not given),1%,10µM*,-3%,-31%,/,-5%
Nc1ccc(C(=O)OCc2nc3cc4ccccc4cc3[nH]2)cc1,-5%,32%,2%,?,5µM*,3%
O=C(CSc1nnc(-c2cccc(Br)c2)o1)NCC1CCCO1 (stereo not given),/,14µM*,/,/,?,-20%
Cn1cnc([N+](=O)[O-])c1Oc1ccc2ccccc2c1,-1%,7.9µM*,18%,-6%,6.3µM*,-26%
O=C(CN1Cc2ccccc2OC(c2ccsc2)C1)N1CCC(c2nc3ccccc3[nH]2)CC1 (stereo not given),/,-12%,/,/,-17%,/
c1ccc(-c2nc(NCc3ccco3)c3ccccc3n2)nc1,?,11µM*,-17%,-7%,?,-19%
c1ccc2sc(-c3cc4c(c(OC5CCOC5)c3)OCCN(Cc3cccn3-c3nccs3)C4)nc2c1 (stereo not given),/,-5%,/,/,-12%,/
Cc1ccccc1-c1coc2cc(O)ccc2c1=O,1%,-3%,1%,-29%,-12%,-6%
CN(C)c1ccc(/C=C/N2C=CCc3c2ccc2ccccc32)cc1,/,i,/,/,i,/
CCOC(=O)c1nnn(-c2nn3nnnc3c3ccccc23)c1C,-12%,?,0%,18%,8.9µM*,-4%
COc1ccccc1C(=O)N1CCOc2ccc(CN3CCN(Cc4ccccn4)CC3)cc2C1,/,3%,/,/,-11%,/
COc1cccc(-c2ccc3ncnc(NCc4cccc(F)c4)c3c2)c1,?,/,8.9µM*,-5%,/,/
O=C(NCCO)c1cn(C2CCN(Cc3c(F)cccc3Cl)CC2)nn1,/,-4%,/,/,-4%,/
COC(=O)c1cn([C@H]2C[C@@H](C(=O)N3CCCCCC3)N(Cc3ccsc3)C2)nn1,/,-7%,/,/,-10%,/
COc1ccc(C(CCNCc2ccc(N(C)C)cc2)c2ccccc2OC)cc1 (stereo not given),-4%,-26%,-2%,1%,?,13µM*
O=C1CSC(=S)N1/N=C/c1ccc(Cl)c([N+](=O)[O-])c1,5%,/,0%,13µM*,/,/
O=C(Nc1ccc(Br)c(Cl)c1)C1CC1,1%,/,-20%,2.2µM*,/,4%
Cc1ccc(NC(=O)c2cc(-n3cnnc3)ccc2Cl)cc1,-10%,/,-13%,-22%,/,23%
CN(Cc1cccc2ncccc12)C(=O)c1cnn(-c2ncc3c(n2)-c2ccccc2CC3)c1C1CC1,/,?,/,/,-29%,/
NS(=O)(=O)c1ccc(CCNc2ncnc3c2c(-c2ccccc2)cn3-c2ccc(F)cc2)cc1,1%,?,-4%,4.5µM*,/,-6%
CN(CCO)C(=O)c1cn(C2CCN(Cc3c(F)cccc3Cl)CC2)nn1,/,21%,/,/,-9%,/
SMILES,AmpC inh detg,Vaccinia Venus,SARS PLpro yeast,AmpC inh no detg,VACV mCherry inh,AMA1 RON2 block
NC(=S)NN=C1CCCCCCCCC1,/,?,/,/,20µM*,17%
Cc1cc(Nc2nc3ccccc3[nH]c2=O)n(-c2ccccc2)n1,6%,8.9µM*,1%,-6%,7.1µM*,-10%
COc1ccc(NC(=O)C(Cc2ccccc2)NS(=O)(=O)c2ccc3c(c2)CCC(=O)N3)c(OC)c1 (stereo not given),-3%,5%,/,/,-6%,/
COc1cccc(OCCNc2cc(N3CCOCC3)ccc2[N+](=O)[O-])c1,-4%,?,-20%,-22%,-24%,-21%
CCCOc1ccc(F)cc1-c1cc(C(=O)Nc2ccc(C(C)C)cc2)[nH]n1,/,?,/,/,?,0%
C#CCSc1nnc(-c2ccc(C)cc2)o1,?,?,-11%,-12%,10µM*,-9%
COc1cc(/C=C/c2ccc3cccc(O)c3n2)cc(Br)c1OC,-2%,-3%,-1%,-23%,?,2%
CCC1CN(Cc2cn[nH]c2-c2ccc(F)cc2)Cc2cc(OC)ccc2O1 (stereo not given),/,-16%,/,/,-13%,/
COc1cc2c(NC3CCN(C)CC3)nc(N3CCCN(C)CC3)nc2cc1OCCN(C)CCN(C)C,/,-18%,/,/,-8%,/
NC(=O)CSc1nnc(-c2ccc(S(=O)(=O)N3CCCC3)cc2)o1,1%,3.2µM*,18%,-5%,?,8%
COc1cc(OC)c(NS(=O)(=O)c2c(C(=O)N3CCCCCC3)c(C)n(C)c2C)cc1Cl,2%,-7%,/,/,-10%,/
CN(C)c1cccc(C(=O)OCc2cc(=O)oc3cc(O)ccc23)c1,-2%,6%,-6%,18µM*,-3%,-28%
Cc1nc([N+](=O)[O-])c(Br)n1CC(=O)c1ccccc1,4%,2.2µM*,-10%,-10%,/,-6%
CCOC(=O)c1sc(NC(=O)c2ccc(C)s2)cc1C,?,-22%,-3%,-36%,?,6%
CC1=C(C(=O)NC2CCCC(C)C2C)C2(CCCCC2)OC1=O (stereo not given),-4%,-19%,22%,35µM*,2%,21%
CCCC1CC(CSC(=N)N)OC1=O (stereo not given),-5%,-24%,14µM*,-23%,/,10%
O=C(Nn1c(C2CCCCC2)nc2ccccc2c1=O)c1ccc([N+](=O)[O-])cc1Cl,-10%,-14%,-17%,14µM*,-5%,-5%
CCOC(=O)c1cnc2ccc(C)cc2c1Nc1ccc(N2CCOCC2)cc1,-8%,-24%,-4%,61%,?,14µM*
O=C1NC(=O)N(Cc2ccco2)C(=O)/C1=C/c1ccc(-c2cccc([N+](=O)[O-])c2)o1,?,/,-14%,35µM*,/,?
Cc1cc(C(=O)N/N=C/c2cc(Br)ccc2OC(=O)c2ccccc2Cl)n[nH]1,-2%,?,0%,-48%,6.3µM*,70%

# High-throughput results from PubChem.
